Compound activity as filed in PubChem.
The list is not random: actives were taken first. Their share in the collection is about 7.9%.
Marburg entry inh – Marburg virus entry inhibition; Marburg virus pseudotyped entry inhibition, cell reporter; Potency, µM (top dose mostly 37.8 µM), inactives show at the top dose activity change, negative = inhibition, most hits filed as inhibitors; actives 1.8% (n = 300,000); calls by dose curve; tested in HEK293 cells; further: potency means the concentration at half of the fitted maximal effect
HCMV inh – blocks human cytomegalovirus replication. HFF cells, HCMV-luciferase reporter, 72 h; hits give low values. actives 4.5% (n = 410,000). AID 1259415. activity change, negative = inhibition, % at 57.5 µM; in the data active means activity change below about -60%; inconclusive means no clear call, values can overlap the other calls; inactive means above about -39%
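Compounds were evaluated in HFFs infected with an HCMV luciferase reporter virus (MOI 1 PFU/cell). Luciferase in lysates collected 72 h post infection served as the replication measure.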
HCV inh – HCV inhibition | Huh7.5.1 HCVcc-Cre infection, luciferase reporter, 44 h | Potency, µM (doses to about 41.8 µM), inactives show at the top dose activity change, negative = inhibition, most hits filed as inhibitors | actives 3.4% (n = 340,000); active means well fitted inhibition curve with a large enough effect; inconclusive means small, poorly fitted or top-dose-only effect, or another doubt; inactive means no such curve, though single readings can be large or run the other way; further: potency means the concentration at half of the fitted maximal effect
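Whole-lifecycle infectious HCVcc-Cre system; cells 1,000/well, compound then virus (~0.5 moi) added 4 h after plating, 44 h culture. Luciferase read 15 sec following 15 min substrate incubation, room temp.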
Lassa entry inh – inhibitors of Lassa virus binding or cell entry; Lassa virus pseudotype entry inhibition, cell reporter; Potency, µM (top dose mostly 37.9 µM), without a hit: at the top dose activity change, negative = inhibition, hits mostly inhibitors; actives 1.2% (n = 300,000); AID 540256; calls by dose curve; tested in HEK293 cells; further: potency means the concentration at half of the fitted maximal effect; nearly all actives have a fitted effect of over 50% in size
FMDV inh – antivirals against foot and mouth disease virus; FMDV antiviral cell-based qHTS; Potency, µM (doses to about 57.9 µM), without a hit: at the highest dose activity change, negative = inhibition, actives largely listed as inhibitors; actives 1.2% (n = 410,000); calls by dose curve; tested in HEK293T cells; further: read-out not given here; potency means the concentration at half of the fitted maximal effect; nearly all actives have a fitted effect of over 45% in size
Numbers without * were called inactive; ? = inconclusive; / = not tested or not shown; [ ] = dose if it differs, or a comment. On the % scale 0 is the no-effect control and ±100 the full control effect.

SMILES | Marburg entry inh | HCMV inh | HCV inh | Lassa entry inh | FMDV inh
Cc1ccc(C(=O)NCCn2cc(SCC(=O)Nc3cc(C)on3)c3ccccc32)cc1 | -5.1% | -19.3 | ? | / | -13.4%
COc1ccc2[nH]c3c(c2c1)CCN1C(=O)N([C@@H](C)C(=O)NCCc2ccc(OC)c(OC)c2)C(=O)[C@]31C | / | 11.8 | ? | / | ?
CC1(C)CC(=O)C=C(c2ccc(F)cc2OCc2ccccc2)C1 | / | -13.7 | 20µM* | / | ?
O=C(NCc1nc(-c2ccc(C(F)(F)F)cc2)no1)Nc1ccc(F)cc1F | ? | 76.3 | -13.7% | 15.3% | -10.6%
FC(F)(F)Oc1ccccc1C(c1nnnn1Cc1ccccc1)N1CCN(C/C=C/c2ccccc2)CC1 (configuration not stated) | / | -24.3 | / | / | -11.3%
CCOC(=O)C1=C(CN2CCN(c3ccccc3F)CC2)NC(=O)NC1c1ccc(OC)cc1 (configuration not stated) | / | -22.3 | / | ? | -25.1%
CCOc1ccccc1NC1=C(OC)C(=O)C(Nc2ccccc2OCC)=C(OC)C1=O | ? | -15.4 | ? | 11.6% | -33.3%
Cc1ccnc(NC(=O)C2COc3ccccc3O2)c1 (configuration not stated) | -3.1% | -75.0* | 0.4% | ? | 62.9%
COc1ccccc1C(CNC(=O)c1ccc(C)c(S(=O)(=O)N2CCCCC2)c1)N1CCCC1 (configuration not stated) | ? | -18.0 | 3.5% | 21.2% | -9.1%
CNC(=O)C[C@@H]1C(=O)N(c2ccc(Br)cc2)CC1(C)C | / | 17.1 | / | / | 4.2%
Cc1ccc(Nc2nnc(SCC(=O)NCC3CCCO3)s2)cc1 (configuration not stated) | / | -5.5 | 1.6% | / | -8.0%
CC(C)c1ccc(NC(=O)C2CCCN(S(=O)(=O)c3ccc4[nH]c(=O)oc4c3)C2)cc1 (configuration not stated) | / | 1.3 | / | 7.8%[46.1 µM] | 1.9%
Clc1ccc2ncc(-c3nnnn3-c3ccccc3)c(-c3ccccc3)c2c1 | ? | -35.7 | 2.82µM* | ? | 0.0%
O=C(NCCn1cc(SCc2ccc(F)cc2)c2ccccc21)c1ccccc1F | ? | / | ? | -81.6% | 28.2µM*
O=c1c2sc3nc(N4CCOCC4)c4c(c3c2nnn1Cc1ccccc1)CCCC4 | 10.0% | -100.2* | -5.5% | 16.6% | -10.9%
CCC(C)CN1C(=O)NC(CCc2ccccc2)C(C(C)=O)=C1C (configuration not stated) | -18.2%[14.2 µM] | / | / | / | /
Cc1ccc2cc(C)c(NCCO)nc2c1 | ? | -60.3* | -4.9% | 16.5% | -8.0%
Cc1nc2sc(C(c3ccco3)N3CCN(C(c4ccccc4)c4ccccc4)CC3)c(O)n2n1 (configuration not stated) | 0.4% | -32.4 | ? | / | -47.7%
CCCCCCC(=O)Cc1cc(OC)c(OC)cc1C=C(C(C)=O)C(=O)OC | -10.7%[14.2 µM] | / | / | / | /
CC(C)(C)C(=O)/C=c1\[nH]c(=O)/c(=C\c2ccccc2F)s1 | -17.4%[46.1 µM] | 9.1 | ? | -25.6%[46.1 µM] | -18.7%
Cc1ccc(-c2ccc(/C=N\NC(=O)C3C(=O)NCC3c3ccccc3)o2)cc1Cl (configuration not stated) | -25.9% | 29.8 | 8.91µM* | ? | -6.5%
CCSc1cc(C)nc2c(-c3ccccc3)cnn12 | / | 220.8 | 10µM* | / | 47.8%
COc1cc2c(cc1NC(=O)C1CCCO1)oc1ccccc12 (configuration not stated) | 8.7% | 42.7 | 7.94µM* | 108.1%[14.3 µM] | 51.7%
O=C(Cc1ccc(Br)cc1)NC1CCN(Cc2ccccc2)CC1 | ? | ? | 10µM* | / | -23.9%
Cc1nc(C2CCC3C4CCC5=CC(=O)CC[C@]5(C)C4CC[C@]23C)cs1 (some centres not stated) | / | -91.2* | / | / | /
SMILES | Marburg entry inh | HCMV inh | HCV inh | Lassa entry inh | FMDV inh
CCOc1ccccc1NC(=O)CSc1nc2ccccc2c2nc(CCn3cncc3C)nn12 | / | -64.5* | / | ? | -28.4%
FC(F)(F)c1ccc(N2CCN(Cc3ccc4c(c3)OCO4)CC2)nc1 | 2.1% | -64.4* | -14.3% | -1.8% | 0.0%
O=C(NC1CCCCC1)C(c1ccc2ncccc2c1)N(Cc1ccccc1)C(=O)c1cccs1 (configuration not stated) | 5.8µM* | -61.7* | ? | -14.6% | /
Cc1ccc(C)c2[nH]c(=O)c(CN(CCN3CCCC3)C(=O)Nc3cccc(Cl)c3)cc12 | ? | -14.0 | 11.2µM* | ? | -13.7%
O=c1c(Br)c(N2CCCCC2)cnn1-c1ccccc1 | -23.5%[46.1 µM] | 87.8 | -10.8% | / | 29.9%
CC(C)N(C(=NCc1ccccc1)NC(=O)c1ccccc1)C(C)C | / | -88.7* | -6.4% | / | 47.3%
COc1cccc(NC(=O)N2CCCC2C(=O)NCc2ccccc2)c1 (configuration not stated) | / | -28.7 | 3.9% | / | 1.7%
COc1ccc(C(=O)Nc2nc3ccc(OC)cc3s2)cc1 | / | 23.4 | ? | / | 28.4%
